# From PubChem BioAssay AID485364 (National Center for Advancing Translational Sciences (NCATS), 2010)
# About 11,000 (3.1%) of roughly 360,000 compounds were called active. Inconclusive results (about 4%) are left out. The sample as a whole holds a higher share of actives than the screen did. A number with no mark means an inactive call. Calls come from the whole dose curve; as a rule, active = well fitted inhibition curve with a large enough effect; inconclusive = small, poorly fitted or top-dose-only effect; inactive = no such curve, though single readings can be large or run the other way.
# Biological target: Schistosoma mansoni thioredoxin glutathione reductase (TGR) (UniProt Q962Y6)
# Assay: qHTS Assay for the Inhibitors of Schistosoma Mansoni Peroxiredoxins; note: nearly all actives have a fitted effect of over 60% in size
# Details: purified TGR, DTNB reduction, TNB absorbance 405 nm; series mostly up to 114 µM; activity change, negative = inhibition: at the top concentration
# Procedure, shortened: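 Kinetic colorimetric format: TGR-catalysed, NADPH-driven DTNB reduction monitored via TNB absorbance. Enzyme dispensed at 20 nM; compound exposure 15 min at room temperature before reaction start.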
# % is set by controls: 0 for no effect and ±100 for the full control effect; potency is the fitted concentration of half-maximal effect.
SMILES,Potency,"activity change, negative = inhibition [%]"
COc1ccc(-c2csc(NC3OC(=O)c4ccccc43)n2)cc1 (configuration not stated),5.62 µM (active),
COc1ccc(NC(=O)CN(C)C(=O)c2cc(-c3ccc(C)o3)nc3ccccc23)cc1,28.2 µM (active),
O=C(CSc1nnc(-c2ccccc2F)o1)Nc1cccc(C(F)(F)F)c1,,1.64
CCOC(=O)CSc1nc(C)c(Oc2ccc(Cl)cc2Cl)c(=O)[nH]1,,0.0744
CNCC(O)c1ccc(O)c(O)c1 (configuration not stated),44.7 µM (active),
CCOc1[nH]n(-c2ccc(Cl)cc2)c(=O)c1C=Nc1ccc(O)cc1,,4.95
Brc1cccc(-c2nnn3c2nc(NC2CCCCC2)c2ccccc23)c1,,37
CCn1c(O)c2ccc(C(=O)N=NC(=O)c3cccnc3)cc2c1O,100 µM (active),
CC[C@]1(c2ccccc2OC)C(=O)N(C(=O)OC)N1C(=O)OC,31.6 µM (active),
COc1ccc(-c2cc(C(F)(F)F)nc(SCC(=O)N(C)Cc3ccccc3)n2)cc1OC,,-0.774
O=C(CN1C(=O)COc2ccc(S(=O)(=O)N3CCOCC3)cc21)N1CCN(c2cccc(Cl)c2)CC1,,0.662
Cc1cc(C)c2c(=O)[nH]c(SCC(=O)Nc3ccc(Br)cc3)nc2n1,,-17.4
CC(=O)Nc1ccc2nc(SCCOc3cc(C)cc(C)c3)sc2c1,,-10.3
CCc1cccc(C)c1Nc1c(-c2ccc(N(C)C)cc2)nc2ncccn12,,0.589
Cn1nnnc1SCCCNCc1ccc(Cl)cc1,,-2.62
CC(C)c1ccc(C2C(C#N)=C(N)Oc3c2oc(CO)cc3=O)cc1 (configuration not stated),,17.8
O=C(Nc1ccccc1Cl)N1CCC(CN2CCCC2)CC1,,-14.6
CCOC(=O)c1scc(-c2ccccc2)c1S(=O)(=O)Nc1ccccc1F,,-1.54
CC(=O)N1CC(C)c2scc(C)[n+]2-c2ccccc21 (configuration not stated),1.58 µM (active),
Cc1cccc(NC(=O)c2ccc3nc(C(C)C)oc3c2)c1C,,1.6
Cc1ccccc1C(=O)Nc1sc2c(c1C(=O)N1CCC(C)CC1)CCCC2,,-0.228
O=C(/C=C/NNC(=O)c1cccc(Br)c1)c1ccccc1,,0
CCOc1ccccc1CNCc1c(C(=O)O)c(C)n(Cc2ccc(C)cc2)c1C,,-3.22
Cc1cc(C)cc(OC(C)C(=O)Nc2nc3c(s2)CCCC3)c1 (configuration not stated),,5.35

SMILES,Potency,"activity change, negative = inhibition [%]"
COc1cccc(-c2nnc3n(CCc4ccccc4)c(=O)c4ccccc4n23)c1O,,-7.84
C=CS(=O)c1sc(Cl)c(N2CCOCC2)c1[N+](=O)[O-] (configuration not stated),0.199 µM (active),
Cc1ccc(C)c(OCC(=O)Nc2sc3c(c2C#N)CCCC3)c1C,,-1.88
COc1cccc(N2CC(NC(=O)/C=C\c3ccccc3)CC2=O)c1 (configuration not stated),,3.58
C#CCNC(=O)C1=C[C@@H](c2ccccc2)[C@H](CCCO)[C@@H](OCC)O1,35.5 µM (active),
CCCc1nn2c(=O)cc(COC(=O)c3ccc(NC(=O)COc4ccc(F)cc4)cc3)nc2s1,,2.97
COc1cccc(-c2nc3n(n2)C(c2ccccc2Cl)C(C(N)=O)=C(C)N3)c1 (configuration not stated),,-0.143
Cc1ccc(CSCC(N)C(=O)O)cc1 (configuration not stated),28.2 µM (active),
CC(=O)Nc1ccc(S(=O)(=O)NCCc2ccccc2)cc1,,5.44
COC(=O)c1sccc1NC(=O)CCC1CCCC1,,0.189
O=C(NCC12CC3CC(CC(C3)C1)C2)c1cc2nc(-c3ccccc3)cc(C(F)(F)F)n2n1,,2.05
CCOc1cccc(CNC(=O)c2ccc(N3CCCC3)c(NC(=O)Nc3ccccc3CC)c2)c1,,-5.43
COc1ccc2c(CNCCc3ccccc3C)c(C(=O)O)n(Cc3ccccc3C)c2c1,,-2.09
CCN1CCN(C(=O)C2CCCN(S(=O)(=O)c3ccc(OC)c(OC)c3)C2)CC1 (configuration not stated),,3.29
COc1cccc(N2CCN(C3CC(=O)N(c4ccc(Cl)cc4)C3=O)CC2)c1 (configuration not stated),39.8 µM (active),
Cc1ccc(N(CC(=O)NCc2ccc(Cl)cc2)S(=O)(=O)N(C)C)cc1,,6.61
COc1cccc(CNC(=O)C2CCN(S(=O)(=O)c3ccc4c(ccn4C)c3)CC2)c1,,-1.19
COc1ccccc1C(CNC(=O)c1cccc(NS(=O)(=O)c2ccc(Br)cc2)c1)N(C)C (configuration not stated),,-18.1
CCOc1cc(/C=C(\C#N)C(=O)Nc2ccccc2C)ccc1OCc1cc(=O)n2nc(CC)sc2n1,,4.52
CCc1cc2c(cc(C(=O)OC)n2Cc2nc(-c3ccc(C)cc3)oc2C)s1,,6.16
COC(=O)CN1C(=S)N(c2ccccc2)C(=O)C1CC(=O)Nc1ccc(Cl)cc1 (configuration not stated),,-0.808
CCOC(=O)C1(Cc2ccccc2C)CCCN(C(=O)c2ccc(COC)o2)C1 (configuration not stated),15.8 µM (active),
CCOc1ccc(-n2c(C)nc3c(cnn3-c3ccc(C)cc3)c2=O)cc1,,1.06
